This passage reports outcome and AC50 results from PubChem BioAssay (EPA / NIEHS).

For orientation: AC50 means the concentration giving half of the maximal activity seen.

SMILES strings stand for the structures. Active and inactive are the calls of the source. Rule for the calls: active = hit-call score of the fitted dose curve at least 0.9, where 1 is the maximum; inactive = score below 0.9.

This assay is described as follows: CCTE_Mundy_HCI_Cortical_Synap_Neur_Matur_NeuriteLength: CCTE's Synaptogenesis and Neurite Maturation Assay in rat cortical cells for Neurite Length, Mundy Lab (AID 2284214). As for the experimental part:
CCTE_Mundy_HCI_Cortical_Synap&Neurite_Matur is a multiplexed, cell-based-readout assay that uses rat primary cortical cells with measurements taken at 288.33 hours after chemical dosing in a microplate: 96-well plate.CCTE_Mundy_HCI_Cortical_Synap_Neur_Matur_NeuriteLength is one of eight components of the CCTE_Mundy_HCI_Cortical_Synap&Neurite_Matur assay. It measures synaptogenesis and neurite maturation related to neurite length using High Content Imaging of fluorescently labelled markers.[…] Using a type of morphology reporter, loss -of-signal activity can be used to understand developmental effects.
Cells are plated onto 96 well plates and allowed 2 hr for attachment to the substrate. At days in vitro (DIV) 5, Cytosine Arabinoside (AraC) is added to arrest glial cell growth. Chemicals are dosed and a media change is performed at DIV 7 of differentiation and is continued through DIV 12 when the experiment is terminated. Cells are fixed with […] and Hoechst Dye. Cells are stained using Millipore Mouse anti-MAP2MAB3418 (1:800) and Millipore Rabbit anti-Synaptophysinsc-1750 (1:250) primary antibodies and Alexa Fluor-488 goat anti-mouse and AlexaFluor-546 goat anti-rabbit secondary antibodies to label neuronal cell nuclei, synapses and neurites. A Cellomics ArrayScan VTi HCS Reader is used for automated image acquisition and analysis of neurite outgrowth.
Turning to `CCOP(=O)(Oc1cnc(C(C)(C)C)nc1)OC(C)C` (configuration not stated), the result was inactive.

For `C[C@H](N)Cc1ccccc1`, the outcome was inactive.

As for `CCOP(=O)(OCC)OC(Cl)C(Cl)(Cl)Cl` (configuration not stated), the compound was called inactive.

Take `CC(=O)[O-].[Tl+]`: the AC50 is 23.8 µM (active).

`CC1(C)C(C=C(Cl)Cl)C1C(=O)O[C@H](C#N)c1cccc(Oc2ccccc2)c1` (some centres not stated): the concentration at half-maximal activity (AC50) is 11 µM (active).

In the case of `Brc1ccc(Oc2ccc(Br)cc2Br)c(Br)c1`, the AC50 is 4.59 µM (active).

As to `COP(=O)(OC)SCN1C(=O)c2ccccc2C1=O`, the compound was classed as inactive.

Regarding `[Cd+2].[Cl-].[Cl-]`, the half-maximal activity concentration (AC50) was 1.46 µM (active).

For the compound `O=[As]O`, the concentration at half-maximal activity (AC50) was 6.45 µM (active).

With `O=C(O)CNCP(=O)(O)O`, the call was inactive.

As for `CCOP(=O)(OCC)SCSCC`, the compound was classed as inactive.

On to `COC(=O)[C@H]1[C@@H](OC(=O)c2ccccc2)C[C@@H]2CC[C@H]1N2C`, for which the call was inactive.

In the case of `CC(=O)[O-].CC(=O)[O-].O.O.O.[Pb+2]`, the compound was classed as inactive.

On to `CC1(C)[C@H](C=C(Cl)Cl)[C@@H]1C(=O)O[C@@H](C#N)c1cccc(Oc2ccccc2)c1`, for which the outcome was inactive.

For `CC1(C)[C@@H](C=C(Cl)Cl)[C@@H]1C(=O)O[C@@H](C#N)c1ccc(F)c(Oc2ccccc2)c1`, the compound was classed as inactive.

On to `CCC[CH2][Sn]([CH2]CCC)([CH2]CCC)[O][Sn]([CH2]CCC)([CH2]CCC)[CH2]CCC`, for which the half-maximal activity concentration (AC50) is 0.0145 µM (active).

Regarding `[CH3][Hg][Cl]`, the concentration at half-maximal activity (AC50) was 0.428 µM (active).

Consider `CN1C(=O)CN=C(c2ccccc2)c2cc(Cl)ccc21`, for which the result was inactive.

On to `CN[C@]1(c2ccccc2Cl)CCCCC1=O`, for which the result was inactive.

As to `CNC(=N[N+](=O)[O-])NCC1CCOC1` (configuration not stated), the AC50 is 0.0157 µM (active).

For `CC1(C)C(C=C(Cl)c2ccc(Cl)cc2)C1C(=O)OC(C#N)c1ccc(F)c(Oc2ccccc2)c1` (configuration not stated), the AC50 was 61.6 µM (active).

`Cc1ccc(OP(=O)(Oc2ccc(C)cc2)Oc2ccc(C)cc2)cc1` (tested in a mixture with another compound): the call was inactive.

As for `CC1(C)[C@H](C(=O)O[C@H](C#N)c2cccc(Oc3ccccc3)c2)[C@@H]1C=C(Br)Br`, the half-maximal activity concentration (AC50) was 8.82 µM (active).

`CCOP(=S)(OCC)SCS(=O)C(C)(C)C` (configuration not stated): the compound was called inactive.

As to `CCOP(=O)(OCC)SCSC(C)(C)C`, the compound was classed as inactive.

With `C=CCN1CC[C@]23c4c5ccc(O)c4O[C@H]2C(=O)CC[C@@]3(O)[C@H]1C5`, the result was inactive.

Turning to `C[n+]1ccc(-c2cc[n+](C)cc2)cc1`, the AC50 was 0.966 µM (active).

On to `C#CCN(C)[C@H](C)Cc1ccccc1`, for which the compound was classed as inactive.

Turning to `[CH3][Sn]([CH3])[CH3]`, the AC50 was 2.41 µM (active).

On to `CC1(C)[C@H](C=C(Cl)Cl)[C@H]1C(=O)OCc1c(F)c(F)cc(F)c1F`, for which the AC50 is 9.91 µM (active).

For the compound `Cn1nc(C(F)(F)F)c(CS(=O)(=O)C2=NOC(C)(C)C2)c1OC(F)F`, the AC50 is 28 µM (active).

For `O.O.O.O.O.[Cd+2].[Cd+2].[Cl-].[Cl-].[Cl-].[Cl-]`, the concentration at half-maximal activity (AC50) is 1.84 µM (active).
